The panel holds about 83,000 compounds, 20% with a hit somewhere; the sample as a whole holds those more often.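 Note: values are percent growth. 100 is the growth of untreated cells, values between 100 and 0 indicate rising inhibition; between -100 and 0 indicates cell death.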 Activity calls are given as the source filed them. The calls were made as follows: active = growth percent below 10; inactive = the rest.
Tests used:
Assay in all cases: NCI-60 one-dose screen, 48 h (100 = growth as untreated, 0 = no growth, -100 = all killed)
Details in all cases: 10 µM
T-47D breast = system: T-47D breast
BT-549 breast = system: BT-549 breast
SW-620 colon = system: SW-620 colon
MCF7 breast = system: MCF7 breast
HCT-116 colon = system: HCT-116 colon
HCC-2998 colon = system: HCC-2998 colon
KM12 colon = system: KM12 colon
MDA-MB-435 melanoma = system: MDA-MB-435 melanoma

Measured: growth

C=CCNCCN1C(=O)c2ccc3c4c(ccc(c24)C1=O)C(=O)N(CCNCC=C)C3=O
active: T-47D breast -51.5% | SW-620 colon -50.3% | MCF7 breast -60.1% | HCT-116 colon -23% | HCC-2998 colon -81.2% | KM12 colon -53.7%
inactive: BT-549 breast 21.8%

O=C(CSc1nccc(Nc2cccc3ccccc23)n1)c1ccc(Cl)cc1
inactive: T-47D breast 76.1% | BT-549 breast 102% | SW-620 colon 92.7% | MCF7 breast 99.5% | HCT-116 colon 67.5% | HCC-2998 colon 101% | KM12 colon 94.7%

O=C1/C=C/[C@@H](O)[C@@H]2C[C@@H](O)C[C@H]2/C=C/CCC[C@@H](C(F)(F)F)O1
inactive: T-47D breast 82.3% | BT-549 breast 123% | SW-620 colon 93.9% | MCF7 breast 67.1% | HCT-116 colon 109% | HCC-2998 colon 107% | KM12 colon 99.3%

O=C1/C(=C/c2cccc(F)c2)Cc2ccccc21
inactive: T-47D breast 103% | BT-549 breast 106% | MDA-MB-435 melanoma 97.9% | SW-620 colon 102% | MCF7 breast 25.1% | HCC-2998 colon 97.1% | KM12 colon 98.7%

COC(=O)c1cc2oc(/C=C3/SC(=S)N(N)C3=O)cc2n1Cc1ccccc1
active: SW-620 colon -43.3%
inactive: T-47D breast 75.6% | BT-549 breast 36.5% | MDA-MB-435 melanoma 19.2% | MCF7 breast 21% | HCC-2998 colon 80.2% | KM12 colon 58.9%

COc1cc(Cc2cc(-c3ccccc3)n[nH]c2=O)cc(OC)c1OC
inactive: T-47D breast 40.5% | BT-549 breast 54.1% | SW-620 colon 33% | MCF7 breast 34.9% | HCT-116 colon 16.3% | HCC-2998 colon 79.1% | KM12 colon 48.8%

Cc1cc(C)nc(NS(=O)(=O)c2ccc(Nc3nc4nc(NCc5ccccc5)nc(-c5ccc(O)cc5)c4c(=O)[nH]3)cc2)n1
inactive: T-47D breast 25.1% | BT-549 breast 34% | MDA-MB-435 melanoma 32.1% | SW-620 colon 11.2% | MCF7 breast 16.1% | HCC-2998 colon 19.5% | KM12 colon 29.6%

CC(=O)Nc1ccc(S(=O)(=O)N/N=C(\C)c2ccc(C)cc2C)cc1
inactive: T-47D breast 106% | BT-549 breast 111% | SW-620 colon 101% | MCF7 breast 88.2% | HCT-116 colon 102% | HCC-2998 colon 101% | KM12 colon 110%

CCOC(=O)CSc1nc(-c2cc(OC)ccc2OC)cc(-c2ccc(OC)cc2)c1C#N
inactive: T-47D breast 65.6% | BT-549 breast 86% | SW-620 colon 92.1% | MCF7 breast 71.7% | HCT-116 colon 67.3% | HCC-2998 colon 85.5% | KM12 colon 71.3%

Clc1ccc(/C=C2\CCCC3C2=Nc2ccccc2NC3c2ccc(Cl)cc2)cc1 (stereo not drawn)
inactive: T-47D breast 104% | BT-549 breast 83% | MDA-MB-435 melanoma 11.9% | SW-620 colon 41.5% | MCF7 breast 35.8% | KM12 colon 17.3%
active: HCT-116 colon -87%

COc1cc2c(cc1NC(=O)C(F)(F)F)-c1ccc(NC(=O)C(F)(F)F)cc1C2
inactive: T-47D breast 83.8% | BT-549 breast 98.7% | SW-620 colon 98.1% | MCF7 breast 94.2% | HCT-116 colon 97.1% | HCC-2998 colon 105% | KM12 colon 97.3%

O=C1c2ccccc2C(=O)c2c1ccc1c(=O)n(-c3ccccc3C(F)(F)F)nnc21
inactive: T-47D breast 15.8% | BT-549 breast 52.8% | SW-620 colon 11.4% | HCC-2998 colon 28.9% | KM12 colon 27.2%
active: MCF7 breast -51.7% | HCT-116 colon -5.21%

COc1ccc(Cl)cc1Nc1nc(C(F)(F)F)ccc1C(=O)N/N=C/c1cc(OC)c(OC)c(OC)c1
active: HCC-2998 colon 8.93%
inactive: T-47D breast 29.7% | BT-549 breast 15.9% | MDA-MB-435 melanoma 37.1% | SW-620 colon 16.7% | MCF7 breast 17.8% | KM12 colon 30.6%

CS(=O)(=O)c1nccc(-c2c(-c3ccc(OCCc4ccccc4)cc3)nc3sccn23)n1
inactive: T-47D breast 91.3% | BT-549 breast 110% | SW-620 colon 93.7% | MCF7 breast 66.1% | HCT-116 colon 99.6% | HCC-2998 colon 106% | KM12 colon 106%

CN1CCc2c(sc3nc4n(-c5ccc(Cl)cc5)c(=O)[nH]n4c(=O)c23)C1
inactive: T-47D breast 87.6% | BT-549 breast 94% | SW-620 colon 109% | MCF7 breast 91.7% | HCT-116 colon 89.1% | HCC-2998 colon 102% | KM12 colon 100%

O=[N+]([O-])c1cc(Cl)cc(Cl)c1O
inactive: T-47D breast 93% | MDA-MB-435 melanoma 98.5% | SW-620 colon 103% | MCF7 breast 104% | HCT-116 colon 93.5% | HCC-2998 colon 105% | KM12 colon 98.9%

CC(C)(C)c1nn(-c2ccccc2)c2c1CC1(CN2Cc2ccc(Cl)cc2)C(=O)c2ccccc2C1=O
inactive: T-47D breast 75.5% | BT-549 breast 81.4% | SW-620 colon 85.6% | MCF7 breast 82.4% | HCT-116 colon 52.6% | HCC-2998 colon 91.4% | KM12 colon 89.6%

Cc1cn(-c2cc(F)cc(NC(=O)c3ccc(C)c(Nc4nccc(-c5cccnc5)n4)c3)c2)cn1
inactive: SW-620 colon 40.5% | MCF7 breast 16.8% | HCC-2998 colon 101% | KM12 colon 15.6%
active: T-47D breast 3.22% | BT-549 breast -27.3% | HCT-116 colon 6.97%

COc1nc2c(c(=O)n1C)CN(c1ccccc1)C(=O)C(C)N2 (stereo not drawn)
inactive: T-47D breast 95.5% | MDA-MB-435 melanoma 103% | SW-620 colon 99.9% | MCF7 breast 94.5% | HCT-116 colon 95.4% | HCC-2998 colon 94.5% | KM12 colon 105%

COc1ccc(C(=O)c2cc3c(OC)c(OC)c(OC)cc3[nH]2)cc1
inactive: T-47D breast 34.9% | SW-620 colon 33.9% | MCF7 breast 20.4% | HCT-116 colon 28.1% | HCC-2998 colon 51.3% | KM12 colon 12.6%
active: MDA-MB-435 melanoma -0.263%

Cc1ccc(NCCNCC(C)(C)O)c2c(=O)c3ccc(Cl)cc3sc12
inactive: T-47D breast 27.4%
active: MDA-MB-435 melanoma -84.5% | SW-620 colon -80.1% | MCF7 breast -73.2% | HCT-116 colon -61.6% | HCC-2998 colon -52.8% | KM12 colon 8.21%

O=c1[nH]c(=O)n(C2C[C@H](O)[C@@H](CO)O2)cc1C(F)(F)F (stereo partly drawn)
inactive: T-47D breast 95.3% | BT-549 breast 105% | SW-620 colon 114% | MCF7 breast 102% | HCT-116 colon 106% | HCC-2998 colon 108% | KM12 colon 115%

C#CC(C)(O)[C@@H]1C[C@H](CC(=O)O)C1(C)C (stereo partly drawn)
inactive: T-47D breast 120% | BT-549 breast 104% | SW-620 colon 109% | MCF7 breast 94% | HCT-116 colon 106% | KM12 colon 108%

N#CCc1csc(Cc2ccccc2)n1
inactive: T-47D breast 103% | MDA-MB-435 melanoma 111% | SW-620 colon 103% | MCF7 breast 90.1% | HCT-116 colon 106% | HCC-2998 colon 104% | KM12 colon 101%

C1CN(CC2CCC(CN3CCOCC3)O2)CCO1 (stereo not drawn)
inactive: T-47D breast 81.5% | MDA-MB-435 melanoma 104% | SW-620 colon 92.2% | MCF7 breast 53.2% | HCT-116 colon 89% | HCC-2998 colon 102% | KM12 colon 105%

COc1cc(C2CC(c3ccccc3)=NN2C(C)=O)cc(OC)c1OC (stereo not drawn)
active: MDA-MB-435 melanoma -29.4%
inactive: T-47D breast 34.1% | SW-620 colon 19.1% | MCF7 breast 14.6% | HCT-116 colon 19.3% | HCC-2998 colon 49.7% | KM12 colon 18.4%

COc1ccc(-c2cc(-c3ccc(OC)c(OC)c3)nc(SCCCC(=O)NO)n2)cc1
active: T-47D breast 4.26% | BT-549 breast 8.08% | SW-620 colon 2.56% | MCF7 breast -22% | HCT-116 colon 0.272% | HCC-2998 colon -15.7%
inactive: KM12 colon 15.7%

From PubChem BioAssay (NCI)
